# Bioassay records deposited in PubChem by National Center for Advancing Translational Sciences (NCATS).
# BRCA1 expr act: increases BRCA1 expression; MCF7-BRCA1-FFLuc reporter, luminescence, 48 h; response scale: scaled: vehicle 0%, 10 µM genistein 100%; Potency, µM (top dose mostly 46.1 µM), most hits filed as activators; actives 1.1% (n = 380,000); AID 624202; also: nearly all actives have a fitted effect of over 80% in size
#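 Luminescence from a BRCA1-driven firefly luciferase in MCF7 cells was the read-out, taken 15 min after substrate addition following 48 h compound exposure at 37 °C. Data were normalized to a 10 microM genistein control and DMSO vehicle.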
# GLP-1R agonist: activates the human GLP-1 receptor; actives 0.007% (n = 380,000); HEK293 GLP-1R CRE-luciferase, luminescence, 4-6 h; cells express a hypersensitive GLP-1R form; Potency, µM (titrated, usually from 45.6 µM), hits mostly activators; P43220
# Target sequence (P43220 whole entry, looked up): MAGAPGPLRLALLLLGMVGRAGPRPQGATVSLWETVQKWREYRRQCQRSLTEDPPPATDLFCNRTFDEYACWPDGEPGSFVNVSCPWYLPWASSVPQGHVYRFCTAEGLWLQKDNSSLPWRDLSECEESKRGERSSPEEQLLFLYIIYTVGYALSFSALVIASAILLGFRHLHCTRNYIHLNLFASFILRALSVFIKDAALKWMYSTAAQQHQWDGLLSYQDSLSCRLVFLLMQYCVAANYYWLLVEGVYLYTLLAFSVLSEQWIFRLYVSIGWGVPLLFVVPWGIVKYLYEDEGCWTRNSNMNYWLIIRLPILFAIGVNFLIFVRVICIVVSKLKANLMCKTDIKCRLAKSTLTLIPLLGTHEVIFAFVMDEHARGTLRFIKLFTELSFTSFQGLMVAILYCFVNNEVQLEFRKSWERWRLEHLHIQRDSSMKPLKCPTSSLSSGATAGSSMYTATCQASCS
# Integrin act MD: activators of alpha7 integrin expression for muscular dystrophy; Potency, µM (series often up to 38.3 µM), actives largely listed as activators; actives 0.064% (n = 350,000); alpha7betagal myoblasts, beta-gal FDG fluorescence, 48 h; also: nearly all actives have a fitted effect of over 60% in size
#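 alpha7betagal+/- myoblasts (passage 13, 250/well) treated 48 h at 37C with compounds at 1:260 dilution of DMSO stock. Lysed, then beta-galactosidase activity read as FDG fluorescence (ex 480/em 540) after 30 min, with pre-read for autofluorescence.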
# GLP-1R inv ag: GLP-1 receptor (human) inverse agonism | P43220 | HEK293 GLP-1R CRE-luciferase, luminescence, 24 h; GLP-1R form is constitutively active | Potency, µM (series often up to 38.3 µM), hits mostly inhibitors | actives 1.6% (n = 410,000) | AID 624417; also: nearly all actives have a fitted effect of over 55% in size
#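 Readout was luciferase luminescence, measured 12 min after detection reagent at room temperature. Beforehand, GLP-1R reporter HEK293 cells had sat 12 h, then received compounds for 24 hr at 37 deg C.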
# HEK293 tox: cytotoxicity in counter-screen for GLP-1R inverse agonists | HEK293 cAMP-luciferase reporter cells, luminescence, 24 h | Potency, µM (highest dose often 38.3 µM), usual class: inhibitors | actives 0.13% (n = 410,000);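 also: loss of luciferase light is scored as toxicity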
#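 Cells in DMEM/10% Nu serum/1% pen-strep, 1536-well format. Pre-incubated 12 h, dosed with 23 nL compound, incubated a further 24 h. Luciferase detection, 12 min at room temp, luminescence.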
# Numbers stand for hits; . = inactive; ? = inconclusive; / = not tested or not shown; [ ] = another dose, or the depositor's remark. Rows were chosen to be rich in hits. Some 2.7% of all compounds tested hit in one or more screens of this group. Calls follow the shape of the dose curve; as a rule, active = well fitted curve in the direction sought with a large enough effect; inconclusive = small, poorly fitted or top-dose-only effect, or another doubt; inactive = no such curve, though single readings can be large; an effect the other way counts as inactive or inconclusive.
SMILES,BRCA1 expr act,GLP-1R agonist,Integrin act MD,GLP-1R inv ag,HEK293 tox
Cc1ccccc1Cn1c(SCc2ccc(C(=O)NCCc3ccccc3)cc2)nc2ccncc21,/,/,/,?,.
COc1cc(/C=N/NC(=O)Cc2csc(C)n2)ccc1OCC(C)C,.,.,.,.,.
COc1ccc(OC)c(-c2nn(-c3ccccc3)cc2C(=O)N2CCc3ccccc3C2)c1,.,.,.,13µM,.
CC(C)CN(C)c1ccc(/C=C2\C=Cc3ccccc32)cc1,.,/,/,/,/
Cc1cc(N2CCOCC2)nc2ccc(NC(=O)CCC(=O)N3CCN(c4cccc(C(F)(F)F)c4)CC3)cc12,.,.,.,10µM,.
Cc1cc(C(=O)COC(=O)c2ccc(O)cc2)c(C)n1CC1CCCO1 (configuration not stated),?,.,.,.,.
CCOC(=O)CSc1nc2c(sc3cccc(F)c32)c(=O)n1Cc1ccc(OC)cc1,.,.,/,.,.
OCCN1CCN(C2CCC(c3ccc(F)cc3)c3ccc(F)cc32)CC1 (configuration not stated),.,.,.,2µM,?
COc1ccc2sc(NC(=O)CC(C)C)nc2c1,5.6µM,.,.,.,.
CC(=O)CCc1ccc(OCC(=O)Nc2cccc(S(=O)(=O)N(C)c3ccccc3)c2)cc1,.,.,.,11µM,.
CC(C)c1nn2c(=O)cc(COC(=O)c3ccco3)nc2s1,.,/,/,.,.
C=CC[C@H](CC(=O)N(CCO)Cc1ccccc1)C(=O)N[C@H](C)COC(=O)[C@@H](CC=C)Cc1ccc(F)cc1,.,.,.,11µM,.
O=C(CCCOc1ccccc1)Nc1ccc(Br)cc1,.,.,.,.,.
CN(CC(=O)N1CCc2ccccc21)S(=O)(=O)c1ccc(Cl)cc1,.,.,.,?,.
COC(=O)c1[nH]c2ccc(C)cc2c1NS(=O)(=O)c1ccc(F)c(C)c1,.,.,.,10µM,.
CCN(CC)CCCN=Cc1c(O)n(Cc2ccccc2)c(=O)c2ccccc12,.,.,.,13µM,.
COc1ccc(/C=C2\CCc3ccccc3C2=O)cc1OC,.,.,.,.,.
CC(/C=N/NC(=O)c1ccncc1)=C\c1ccc(C(C)C)cc1,8.9µM,.,.[7.66 µM],.,.
CCOc1ccc(Nc2oc(-c3ccc(COc4ccc(OC)cc4)o3)nc2C#N)cc1,/,/,/,.,.
CCc1ccc(Sc2cc(C(=O)NCCN3CCOCC3)c3ccccc3n2)cc1,.,.,11µM,?,.
CCCC(=O)NCC(c1ccc2c(c1)OCO2)N1CCOCC1 (configuration not stated),/,/,/,.,.
COc1ccccc1NC(=O)Nc1nc(CC(=O)NCc2c(F)cccc2F)cs1,.,.,.,?,?
Cc1ccc(NC(=O)[C@@H](c2ccccc2)N2Cc3ccccc3C2=O)cc1F,.,.,/,10µM,.
COc1ccccc1OCc1cc(C(=O)N2CCN(C)C(c3ccccc3)C2)no1 (configuration not stated),10µM,.,.,?,.
COc1c(OC(C)=O)ccc(/C=C/c2ccc3cccc(OCc4ccccc4)c3n2)c1[N+](=O)[O-],.,.,.,5µM,?
SMILES,BRCA1 expr act,GLP-1R agonist,Integrin act MD,GLP-1R inv ag,HEK293 tox
Cc1nn(CCOc2ccccc2)c(=O)n1-c1ccccc1,?,.,.,.,.
CN=C1c2cc3cc(OC)ccc3n2CCN1Cc1ccccc1,.,.,.,5µM,.
Cc1nc(-c2ccc(C(=O)Nc3ccccc3F)cc2)cs1,10µM,.,.,?,.
O=C(/C=C/c1ccc2c(c1)OCO2)c1ccc(F)cc1,.,.,.,?,.
CC(C)(C)c1ccc(S(=O)(=O)N2CCC(O)(c3ccc(Cl)cc3)CC2)cc1,.,.,.,7.1µM,.
O=c1cc(-c2ccccc2)nc2cc(-c3ccc(Br)cc3)[nH]n12,.,.,.,.,.
Cc1ccc(CNC(=O)c2cc3cc(C)ccc3n2C)cc1,/,/,/,?,.
CCOC(=O)C1CCCN(C(=O)CC(C)c2ccccc2)C1 (configuration not stated),13µM,.,.,.,.
CC(/C=N/NC(=O)CSc1ccccn1)=C\c1ccc(C(C)C)cc1,?,.,.,?,.
CC(=O)Oc1ccc(/C=C2/CCc3ccccc3C2=O)cc1,13µM,.,.,?,.
COc1ccc(-n2cc(CNC(C)c3ccncn3)c(-c3cccc(F)c3)n2)cc1 (configuration not stated),.,.,.,?,.
C/C=C(/C)C(=O)OC(C)(C)[C@@H]1Cc2c(ccc3ccc(=O)oc23)O1,.,.,.,?,.
COc1ccc(NC(=O)Nc2cc3oc4ccccc4c3cc2OC)cc1,.,.,.,?,.
Cc1sc(NC(=O)c2ccco2)c(CN2CCCCC2)c1C,.,.,.,6.3µM,.
O=c1/c(=C\c2cccnc2)sc2nc3ccccc3n12,13µM,.,.,.,.
CCC(C)Oc1nc(C)cc(C)c1S(=O)(=O)c1ccccc1C (configuration not stated),.,.,.,8.9µM,.
COC(=O)c1cccc(NC(=S)Nc2ccccc2Cl)c1,.,.,.,.,.
CN(c1ccccc1)S(=O)(=O)c1cccc(NC(=O)COc2ccccc2)c1,.,.,.,?,.
CCOc1ccc(CCNC(=O)c2sc3ncccc3c2-n2c(C)ccc2C)cc1,/,/,/,?,.
Cc1ccc(S(=O)(=O)Nc2cccc(C(=O)NC3CCN(Cc4ccccc4)CC3)c2)cc1F,.,.,.,?,?
Cc1nc2c(-c3ccc(F)cc3)cnn2c(N)c1-c1ccccc1,.,.,.,0.89µM,.
Cc1ccc(Cl)cc1N1CCN(S(=O)(=O)c2ccc3c(c2)OCCO3)CC1,.,.,.,10µM,.
CCc1ccc(OCc2ccc(C(=O)O)o2)cc1,?,.,.,4µM,.
Brc1ccc(NC2=Nc3ccccc3CC2)cc1,8.9µM,.,.,.,.
C=C(C)COc1ccc(-c2n[nH]c(C)c2Oc2ccccc2OC)c(O)c1,.,.,.,7.9µM,.
SMILES,BRCA1 expr act,GLP-1R agonist,Integrin act MD,GLP-1R inv ag,HEK293 tox
CCN1CCN(c2cc(C)c3cc(NC(=S)N4CCN(c5ccccc5)CC4)ccc3n2)CC1,.,.,.,1.3µM,.
CC(=O)Nc1ccc(OCc2ccc3c(c2)OCO3)cc1,2.5µM,.,.,.,.
O=C(NCc1ccc2c(c1)CCO2)Nc1ccccc1,1.8µM,.,.,.,.
COc1ccc(OCCCSc2ncccn2)cc1,13µM,.,.,.,.
CN(C)c1ccc(CCc2ccnc3ccccc23)cc1,.,/,/,/,/
COC(=O)c1ccc(CSc2ccccc2NC(=S)Nc2cccc(SC)c2)o1,.,.,.,12.6µM,.
O=c1cc(CSc2nc3ccccc3[nH]2)c2ccccc2[nH]1,.,.,.,.,.
CC(=O)Oc1ccc(C2(c3ccc(OC(C)=O)cc3)Oc3ccccc3NC2=O)cc1,/,.,/,/,/
